# About 7,900 targets were measured; listed, in parts, are those with a hit and a random draw of the rest. About 0.6% of all pairs of compound and target were hits. Values without a mark were called inactive.
# Key:
# Test in all cases: log2 fold change, soluble protein after heating vs DMSO (PISA); higher = thermal stabilisation; K562 cells, 10 uM, 30 min; active = over 0.2 and 3.5 SD of the protein, either way, in both replicates (recomputed)
# saracatinib = compound: CN1CCN(CCOc2cc(OC3CCOCC3)c3c(Nc4c(Cl)ccc5c4OCO5)ncnc3c2)CC1 [saracatinib]
# In short: (§1)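 K562 cells at 2×10^6 cells/mL were given 10 μM compound for 30 min. Aliquots then went through 3 min of heating across 48°C-58°C, were pooled, and were extracted in PBS with 0.5% NP-40 at 4°C, and the supernatant after 21,000xg for 90 min was quantified by TMTpro 16plex LC-MS/MS with channel sums equalised. Thermal stability relative to control samples, from duplicates, is given as log2 fold change.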
# sotrastaurin = compound: CN1CCN(c2nc(C3=C(c4c[nH]c5ccccc45)C(=O)NC3=O)c3ccccc3n2)CC1 [sotrastaurin]
# In short: as §1
# alvocidib = compound: CN1CC[C@H](c2c(O)cc(O)c3c(=O)cc(-c4ccccc4Cl)oc23)[C@H](O)C1 [alvocidib]
# In short: as §1
# Tubastatin A = compound: CN1CCc2c(c3ccccc3n2Cc2ccc(C(=O)NO)cc2)C1 [Tubastatin A]
# In short: as §1
# [1] = compound: CNC(=O)C1=CC=CC=C1NC2=NC(=NC=C2Cl)NC3=C(C=C(C=C3)N4CCOCC4)OC
# In short: as §1
# defactinib = compound: CNC(=O)c1ccc(Nc2ncc(C(F)(F)F)c(NCc3nccnc3N(C)S(C)(=O)=O)n2)cc1 [defactinib]
# In short: as §1
# rucaparib = compound: CNCc1ccc(-c2[nH]c3cc(F)cc4c3c2CCNC4=O)cc1 [rucaparib]
# In short: as §1
# [2] = compound: CNc1nc(-c2ccc3c(N)n[nH]c3c2)cc(N2C[C@@H](C(=O)NC3CCCCC3)CC[C@H]2C)n1
# In short: as §1
# encorafenib = compound: COC(=O)N[C@@H](C)CNc1nccc(-c2cn(C(C)C)nc2-c2cc(Cl)cc(NS(C)(=O)=O)c2F)n1 [encorafenib]
# In short: as §1
# [3] = compound: COC(=O)[C@H](CCSC)NC(=O)C1=C(C=C(C=C1)NC[C@H](CS)N)C2=CC=CC=C2
# In short: as §1
# Sequence of UniProt Q8TCT7 (Q8TCT7 whole entry, looked up): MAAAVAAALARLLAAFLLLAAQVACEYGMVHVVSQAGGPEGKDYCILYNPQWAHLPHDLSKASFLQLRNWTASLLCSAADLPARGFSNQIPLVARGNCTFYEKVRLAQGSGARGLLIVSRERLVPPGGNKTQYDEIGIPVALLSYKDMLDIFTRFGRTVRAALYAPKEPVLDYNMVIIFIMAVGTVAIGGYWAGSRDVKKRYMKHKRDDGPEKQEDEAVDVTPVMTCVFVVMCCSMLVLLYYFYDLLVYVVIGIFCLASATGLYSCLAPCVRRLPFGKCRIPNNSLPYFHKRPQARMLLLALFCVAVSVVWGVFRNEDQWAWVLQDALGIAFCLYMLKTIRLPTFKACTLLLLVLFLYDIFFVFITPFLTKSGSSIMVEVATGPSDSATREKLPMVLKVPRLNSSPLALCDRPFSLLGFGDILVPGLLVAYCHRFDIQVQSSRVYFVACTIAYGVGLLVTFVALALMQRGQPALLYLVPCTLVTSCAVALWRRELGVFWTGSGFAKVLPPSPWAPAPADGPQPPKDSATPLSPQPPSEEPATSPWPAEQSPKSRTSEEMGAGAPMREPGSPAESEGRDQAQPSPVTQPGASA
# Sequence of UniProt O60264 (O60264 whole entry, looked up): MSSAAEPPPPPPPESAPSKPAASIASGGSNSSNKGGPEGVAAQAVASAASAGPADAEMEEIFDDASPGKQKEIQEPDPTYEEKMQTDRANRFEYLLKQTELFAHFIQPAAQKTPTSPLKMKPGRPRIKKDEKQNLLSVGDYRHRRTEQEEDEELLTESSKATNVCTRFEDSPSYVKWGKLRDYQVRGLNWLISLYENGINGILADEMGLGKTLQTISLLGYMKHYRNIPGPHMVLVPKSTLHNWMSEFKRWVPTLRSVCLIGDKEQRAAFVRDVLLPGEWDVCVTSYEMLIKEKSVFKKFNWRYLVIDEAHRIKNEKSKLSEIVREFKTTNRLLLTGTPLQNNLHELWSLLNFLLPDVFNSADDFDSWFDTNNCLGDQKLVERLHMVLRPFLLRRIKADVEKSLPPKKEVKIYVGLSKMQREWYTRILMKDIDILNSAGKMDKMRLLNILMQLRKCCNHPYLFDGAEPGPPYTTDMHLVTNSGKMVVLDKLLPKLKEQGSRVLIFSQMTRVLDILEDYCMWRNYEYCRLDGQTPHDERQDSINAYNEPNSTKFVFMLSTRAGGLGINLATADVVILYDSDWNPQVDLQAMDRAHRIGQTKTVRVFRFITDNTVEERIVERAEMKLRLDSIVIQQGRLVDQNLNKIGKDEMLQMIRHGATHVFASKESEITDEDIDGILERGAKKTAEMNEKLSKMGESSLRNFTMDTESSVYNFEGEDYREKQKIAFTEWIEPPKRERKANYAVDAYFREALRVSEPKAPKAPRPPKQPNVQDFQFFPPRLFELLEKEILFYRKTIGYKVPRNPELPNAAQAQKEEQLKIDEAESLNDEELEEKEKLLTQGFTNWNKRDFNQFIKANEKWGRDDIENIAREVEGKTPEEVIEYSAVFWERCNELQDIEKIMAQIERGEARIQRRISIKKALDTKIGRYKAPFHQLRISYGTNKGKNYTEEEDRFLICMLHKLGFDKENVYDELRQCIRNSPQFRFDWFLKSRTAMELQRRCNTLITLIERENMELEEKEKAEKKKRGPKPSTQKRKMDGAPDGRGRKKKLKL
# Sequence of UniProt Q9BZJ4 (Q9BZJ4 whole entry, looked up): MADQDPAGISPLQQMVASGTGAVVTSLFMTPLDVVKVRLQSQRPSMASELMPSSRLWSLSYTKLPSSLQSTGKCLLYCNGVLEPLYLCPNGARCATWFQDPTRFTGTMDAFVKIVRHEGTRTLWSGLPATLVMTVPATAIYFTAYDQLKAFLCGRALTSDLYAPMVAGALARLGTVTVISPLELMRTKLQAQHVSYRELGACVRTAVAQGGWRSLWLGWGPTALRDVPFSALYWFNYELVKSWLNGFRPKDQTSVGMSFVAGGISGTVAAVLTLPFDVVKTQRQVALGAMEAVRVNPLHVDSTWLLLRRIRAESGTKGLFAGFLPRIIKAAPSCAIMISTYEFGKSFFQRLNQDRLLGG
# Sequence of UniProt P23497 (P23497 whole entry, looked up): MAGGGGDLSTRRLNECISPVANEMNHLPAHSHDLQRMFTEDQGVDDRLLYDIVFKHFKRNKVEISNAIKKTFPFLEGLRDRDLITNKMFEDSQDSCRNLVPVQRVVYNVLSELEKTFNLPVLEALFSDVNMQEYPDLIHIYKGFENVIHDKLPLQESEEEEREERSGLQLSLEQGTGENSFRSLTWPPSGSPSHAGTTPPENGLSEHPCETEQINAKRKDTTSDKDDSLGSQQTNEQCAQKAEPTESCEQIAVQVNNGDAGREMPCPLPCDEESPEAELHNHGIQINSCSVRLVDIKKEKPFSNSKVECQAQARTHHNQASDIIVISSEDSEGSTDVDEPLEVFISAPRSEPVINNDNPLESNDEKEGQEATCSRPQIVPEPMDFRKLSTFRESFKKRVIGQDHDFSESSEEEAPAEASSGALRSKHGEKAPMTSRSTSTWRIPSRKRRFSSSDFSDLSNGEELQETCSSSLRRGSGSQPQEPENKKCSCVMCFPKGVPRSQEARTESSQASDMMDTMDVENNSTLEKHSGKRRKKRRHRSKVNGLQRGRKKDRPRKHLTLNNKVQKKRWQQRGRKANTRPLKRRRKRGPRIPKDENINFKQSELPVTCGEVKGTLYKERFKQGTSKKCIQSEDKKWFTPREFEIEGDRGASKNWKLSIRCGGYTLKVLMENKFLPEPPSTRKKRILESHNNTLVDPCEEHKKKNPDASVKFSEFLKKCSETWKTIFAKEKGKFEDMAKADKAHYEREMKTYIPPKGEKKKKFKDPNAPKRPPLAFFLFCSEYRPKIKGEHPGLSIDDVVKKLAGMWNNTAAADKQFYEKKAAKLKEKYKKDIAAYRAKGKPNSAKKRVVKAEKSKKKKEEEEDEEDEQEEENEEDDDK
# Sequence of UniProt Q9Y5W9 (Q9Y5W9 whole entry, looked up): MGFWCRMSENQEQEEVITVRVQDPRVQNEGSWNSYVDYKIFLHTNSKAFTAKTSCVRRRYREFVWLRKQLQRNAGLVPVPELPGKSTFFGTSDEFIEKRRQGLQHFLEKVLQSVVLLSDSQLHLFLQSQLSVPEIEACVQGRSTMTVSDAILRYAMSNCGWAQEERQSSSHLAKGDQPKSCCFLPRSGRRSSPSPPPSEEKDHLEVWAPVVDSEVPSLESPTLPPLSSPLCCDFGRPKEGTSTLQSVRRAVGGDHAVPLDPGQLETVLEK
# Sequence of UniProt Q05519 (Q05519 whole entry, looked up): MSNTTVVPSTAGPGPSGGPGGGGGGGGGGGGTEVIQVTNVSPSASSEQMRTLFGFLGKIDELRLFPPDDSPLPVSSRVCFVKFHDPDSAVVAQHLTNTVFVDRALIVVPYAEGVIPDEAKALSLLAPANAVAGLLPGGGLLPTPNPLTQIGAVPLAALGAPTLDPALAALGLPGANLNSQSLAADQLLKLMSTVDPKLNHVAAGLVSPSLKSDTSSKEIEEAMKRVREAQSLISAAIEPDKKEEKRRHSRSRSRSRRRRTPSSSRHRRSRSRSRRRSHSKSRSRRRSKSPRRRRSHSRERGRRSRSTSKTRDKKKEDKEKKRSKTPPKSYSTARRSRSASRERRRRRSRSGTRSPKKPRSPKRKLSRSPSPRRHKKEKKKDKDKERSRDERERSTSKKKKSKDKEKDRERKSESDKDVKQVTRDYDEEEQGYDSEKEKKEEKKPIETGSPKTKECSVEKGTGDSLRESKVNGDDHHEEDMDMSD
# Sequence of UniProt P35270 (P35270 whole entry, looked up): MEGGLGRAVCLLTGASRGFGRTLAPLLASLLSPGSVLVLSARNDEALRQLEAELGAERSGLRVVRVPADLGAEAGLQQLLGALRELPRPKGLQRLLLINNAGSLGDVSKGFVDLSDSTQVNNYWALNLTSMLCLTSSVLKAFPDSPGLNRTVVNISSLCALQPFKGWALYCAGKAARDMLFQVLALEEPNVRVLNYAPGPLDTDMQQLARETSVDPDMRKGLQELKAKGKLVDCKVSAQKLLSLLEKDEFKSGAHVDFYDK
# Sequence of UniProt O14975 (O14975 whole entry, looked up): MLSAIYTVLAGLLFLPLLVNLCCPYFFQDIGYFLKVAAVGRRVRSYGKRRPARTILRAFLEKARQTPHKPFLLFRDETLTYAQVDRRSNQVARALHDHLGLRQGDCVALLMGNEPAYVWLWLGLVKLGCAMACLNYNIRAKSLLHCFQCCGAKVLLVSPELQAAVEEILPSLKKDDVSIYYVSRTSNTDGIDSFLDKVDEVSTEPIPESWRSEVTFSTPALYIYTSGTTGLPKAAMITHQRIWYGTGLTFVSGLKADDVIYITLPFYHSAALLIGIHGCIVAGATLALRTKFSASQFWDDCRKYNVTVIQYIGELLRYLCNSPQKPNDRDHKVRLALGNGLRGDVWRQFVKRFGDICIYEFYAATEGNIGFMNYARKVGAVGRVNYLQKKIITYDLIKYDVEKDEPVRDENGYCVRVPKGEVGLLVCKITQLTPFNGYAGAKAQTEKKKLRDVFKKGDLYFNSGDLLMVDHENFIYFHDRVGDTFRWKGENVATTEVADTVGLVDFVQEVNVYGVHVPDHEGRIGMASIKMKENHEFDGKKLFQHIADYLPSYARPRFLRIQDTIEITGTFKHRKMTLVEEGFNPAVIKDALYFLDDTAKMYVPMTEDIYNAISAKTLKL
# Sequence of UniProt Q15208 (Q15208 whole entry, looked up): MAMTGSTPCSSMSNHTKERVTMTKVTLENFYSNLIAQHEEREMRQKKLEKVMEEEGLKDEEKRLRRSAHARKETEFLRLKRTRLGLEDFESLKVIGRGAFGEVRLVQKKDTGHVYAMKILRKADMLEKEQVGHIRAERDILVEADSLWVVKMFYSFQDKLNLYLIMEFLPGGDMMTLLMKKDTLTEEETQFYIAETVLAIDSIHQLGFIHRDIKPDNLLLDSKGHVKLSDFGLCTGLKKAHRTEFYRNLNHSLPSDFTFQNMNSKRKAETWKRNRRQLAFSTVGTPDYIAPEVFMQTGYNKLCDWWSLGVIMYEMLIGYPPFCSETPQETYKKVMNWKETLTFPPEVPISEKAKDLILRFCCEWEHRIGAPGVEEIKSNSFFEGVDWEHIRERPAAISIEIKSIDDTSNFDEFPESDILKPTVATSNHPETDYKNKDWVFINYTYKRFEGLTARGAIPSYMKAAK
Target,log2 fold change (saracatinib),log2 fold change (sotrastaurin),log2 fold change (alvocidib),log2 fold change (Tubastatin A),log2 fold change [1],log2 fold change (defactinib),log2 fold change (rucaparib),log2 fold change [2],log2 fold change (encorafenib),log2 fold change [3]
SMARCA5 (UniProt O60264),-0.084,-0.235,-0.193,0.082,0.038,-0.145,0.035,0.065,0.116,0.01
SRSF11 (UniProt Q05519),0.062,-0.059,-0.209,0.015,-0.243,-0.174,0.005,-0.089,-0.016,-0.045
SYNE2 isoform 2 (UniProt Q8WXH0),-0.121,-0.005,0.156,0.071,-0.109,0.029,-0.045,0.049,-0.107,-0.006
STK38 (UniProt Q15208),-0.02,-0.055,-0.12,-0.016,-0.073,-0.127,0.058,0.005,0.104,-0.064
SP100 isoform 4 (UniProt P23497),0.058,-0.003,-0.117,-0.015,0.018,-0.087,-0.065,-0.092,-0.06,0.095
SNX12 isoform 1 (UniProt Q9UMY4),0.035,0.07,0,0.013,0.059,-0.025,-0.025,-0.028,0.15,-0.037
STXBP5 (UniProt Q5T5C0),-0.014,0.019,-0.085,0.01,-0.023,-0.011,-0.002,-0.032,0.028,-0.003
SNX9 (UniProt Q9Y5X1),0.01,-0.064,-0.069,-0.025,0.038,-0.112,0.058,-0.005,0.049,0
SPPL2B (UniProt Q8TCT7),-0.009,0.074,-0.02,-0.031,0.026,-0.014,-0.036,-0.06,0.029,0.069
SNRPB2 (UniProt P08579),0.079,0.041,0.124,-0.11,0.02,0.193,0.058,-0.041,-0.037,0.054
SLC27A2 (UniProt O14975),0,0.005,-0.079,-0.015,0.144,-0.006,0.056,0.333 (active),0.015,-0.034
TLK1 (UniProt Q9UKI8),0.022,-0.011,-0.022,0.036,-0.064,-0.013,-0.029,-0.002,0.022,-0.033
TGFBI (UniProt Q15582),0.017,0.171,0.054,-0.005,-0.014,-0.037,-0.06,-0.113,0.006,0.098
SNX11 (UniProt Q9Y5W9),-0.055,-0.055,-0.135,-0.014,0.011,-0.02,-0.001,0.055,-0.074,0.002
SPCS2 (UniProt Q15005),-0.029,-0.054,-0.058,-0.026,0.062,-0.026,-0.062,0.038,0.044,0.021
SPR (UniProt P35270),0.318,0.052,0.064,-0.014,-0.053,0.237,0.043,0.026,-0.065,-0.021
TBCD (UniProt Q9BTW9),0.003,-0.056,-0.096,0.05,-0.016,-0.056,0,-0.031,0.018,-0.007
SLK isoform 2 (UniProt Q9H2G2),-0.015,-0.192,-0.031,0.025,0.079,-0.089,0.048,0.02,0.052,0.012
TLK2 isoform 2 (UniProt Q86UE8),0.048,-0.012,-0.027,0.014,-0.031,0,-0.051,-0.003,-0.006,0
SPART (UniProt Q8N0X7),-0.03,-0.011,-0.063,-0.05,0.001,-0.109,-0.02,-0.032,0.027,-0.014
TIMM44 (UniProt O43615),-0.055,-0.132,-0.044,-0.055,-0.012,-0.035,-0.12,-0.057,0.054,0.007
SRP72 (UniProt O76094),-0.102,-0.181,0.069,0.119,0.04,-0.035,0.184,0.055,0.155,-0.134
SNX2 (UniProt O60749),0.006,0.002,-0.089,0.004,-0.114,-0.068,-0.004,0.024,0,-0.029
SUPT5H (UniProt O00267),-0.01,-0.021,-0.075,0.007,-0.004,-0.126,-0.062,0.039,0.076,-0.017
TAMM41 isoform 3 (UniProt Q96BW9),-0.009,-0.003,0.027,-0.043,-0.037,0.015,0.036,-0.006,0.01,-0.007
THADA (UniProt Q6YHU6),0,-0.104,-0.095,0.073,-0.036,-0.079,-0.017,0.047,0.09,-0.014
SMCHD1 (UniProt A6NHR9),-0.238,-0.084,-0.492,0.002,-0.028,-0.45,0.183,0.075,0.188,-0.088
TBC1D5 isoform 2 (UniProt Q92609),-0.033,-0.169,-0.077,-0.036,-0.013,-0.088,0.015,-0.159,0.119,-0.055
SLC25A39 (UniProt Q9BZJ4),0.107,-0.076,0.134,-0.18,-0.118,-0.044,-0.01,0.015,0.005,0.041
